Measurements as given in PubChem BioAssay AID624122 (National Center for Advancing Translational Sciences (NCATS), 2012).
Activity calls are given as the source filed them.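 The calls were made as follows: active = a dissociation constant for apoferritin binding could be measured by titration calorimetry; inconclusive = binding seen but dissociation constant not obtainable; inactive = no binding seen.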

These molecules were tested against Ferritin light chain (Equus caballus) (UniProt P02791) (assay: Isothermal Titration Calorimetry Based Assay for Measurement of Binding Affinity to Apoferritin). Settings: horse apoferritin.
Ferritin light chain (Equus caballus), sequence (P02791 2-175 limits assumed): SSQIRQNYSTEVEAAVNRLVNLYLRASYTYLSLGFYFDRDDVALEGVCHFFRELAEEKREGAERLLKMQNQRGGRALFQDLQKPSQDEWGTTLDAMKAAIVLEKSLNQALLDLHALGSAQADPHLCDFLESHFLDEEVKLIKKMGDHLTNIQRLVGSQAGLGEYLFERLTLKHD
Excerpt: Anesthetic development has remained a largely empirical process. There are growing concerns about the cognitive effects of known general anesthetics and acceleration of the onset of neurodegenerative disease. The compounds' toxicity and multiple specific binding targets in the mammalian brain [4] has made them less attractive as drug leads. This isothermal titration calorimetry (ITC) assay is used to provide Kd binding affinity measurements for apoferritin, which is used here as a surrogate system to identify compounds with potential anesthetic properties. References: [1] S.L. Bianchi, T. Tran, C. Liu, S. Lin, Y. Li, J.M. Keller, R.G. Eckenhoff, and M.F. Eckenhoff, Brain and behavior changes in 12-month-old Tg2576 and nontransgenic mice exposed to anesthetics. Neurobiol Aging 29 (2008) 1002-10. Z. Xie, Y. Dong, U. Maeda, R.D. Moir, W. Xia, D.J. Culley, G. Crosby, and R.E. Tanzi, The inhalation anesthetic isoflurane induces a vicious cycle of apoptosis and amyloid beta-protein accumulation. J Neurosci 27 (2007) 1247-54. […]
In order to further triage primary hits identified from qHTS screen (AID 485281), ITC was utilized to evaluate direct binding signatures between filtered compounds and apoferritin and provide a complete thermodynamic characterization of selected compounds. […] Concentrations were then determined using absorption spectroscopy based on standards prepared in organic solvents. […]

| SMILES | Kd |
| --- | --- |
| Cc1ccc(-c2ccc(=O)n(CC(=O)NCCc3ccccc3)n2)cc1 | 8.2 µM (active) |
| COc1ccc(-c2ccc(=O)n(CC(=O)NCc3ccco3)n2)cc1 | 4.2 µM (active) |
